This note sets out measurements from PubChem BioAssay (NCATS).

SMILES strings stand for the structures. Several values for one entry are separate records, joined by “and”; a condition that tells them apart may be missing. Equal entries are not always repeated. Inconclusive results are not listed. Activity calls are given as the source filed them. Unless noted, calls follow the shape of the dose curve; as a rule, active = well fitted curve in the direction sought with a large enough effect; inconclusive = small, poorly fitted or top-dose-only effect, or another doubt; inactive = no such curve, though single readings can be large; an effect the other way counts as inactive or inconclusive.

Sequence of DNA repair nuclease/redox regulator APEX1 (Homo sapiens) (P27695 whole entry, looked up): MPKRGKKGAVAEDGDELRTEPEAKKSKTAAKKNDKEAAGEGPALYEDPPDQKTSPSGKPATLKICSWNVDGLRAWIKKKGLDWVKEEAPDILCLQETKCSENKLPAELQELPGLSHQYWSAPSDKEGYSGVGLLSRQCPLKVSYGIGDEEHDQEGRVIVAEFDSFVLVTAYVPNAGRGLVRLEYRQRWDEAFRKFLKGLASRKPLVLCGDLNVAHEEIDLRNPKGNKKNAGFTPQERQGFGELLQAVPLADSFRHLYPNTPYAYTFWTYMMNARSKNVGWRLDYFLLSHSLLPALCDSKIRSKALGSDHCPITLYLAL

System in the first experiment: not listed separately
The experiment can be described thus: Cell Viability - LYMP1-002 - Assay at 40 hr (AID 994). Also: nearly all actives have a fitted effect of over 60% in size. Also: potency is read from the fitted curve at half-maximal effect.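 As to viability change, negative = cytotoxic: 0% = DMSO only and full inhibition = 92 µM tetraoctylammonium bromide.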 The note with it: LYMP1-002 lymphoblastoid cell viability; series mostly up to 92.2 µM; viability change, negative = cytotoxic: at the top concentration. The procedure, abridged: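 LYMP1-002 human lymphoblastoid cells (2500/well, complete medium) were treated with compounds for 40 hr at 37 C. Intracellular ATP was measured by CellTiter-Glo luminescence, and AC50 values came from Hill-equation fits of concentration-response data; tetraoctylammonium bromide was the positive control.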
For `CCCCCCc1ccc(O)cc1O`, the “viability change, negative = cytotoxic” value was -11.9% (inactive).

On to `COc1cccc2c1C(=O)c1c(O)c3c(c(O)c1C2=O)C[C@@](O)(C(=O)CO)C[C@@H]3O[C@H]1C[C@H](N)[C@H](O)[C@H](C)O1`, for which the Potency is 794 nM (active).

For `C[C@]12CC[C@@H]3c4ccc(O)cc4CC[C@H]3[C@@H]1CC[C@@H]2O`, the “viability change, negative = cytotoxic” value was -23.8% (inactive).

For `O=C1OC(c2ccc(O)cc2)(c2ccc(O)cc2)c2ccccc21`, the “viability change, negative = cytotoxic” value was -1.68% (inactive).

With `CC(=O)O[C@]1(C(C)=O)CC[C@H]2[C@@H]3C[C@H](C)C4=CC(=O)CC[C@]4(C)[C@H]3CC[C@@]21C`, the “viability change, negative = cytotoxic” value was -14.6% (inactive).

Regarding `CC(O)C(=O)O` (configuration not stated), the “viability change, negative = cytotoxic” value was 6.09% (inactive).

Another experiment deals with alpha-glucosidase (Oryza sativa, rice) (UniProt Q653V4). The experiment can be described thus: Counterscreen for Glucocerebrosidase Inhibitors: qHTS Assay for Rice alpha-Glucosidase at pH 5.0 (AID 997).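 Also: 0% = full activity with enzyme and -100% = basal without enzyme.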 The note with it: rice alpha-glucosidase enzyme activity; series mostly up to 76.9 µM; activity change, negative = inhibition: at the top concentration. The procedure, abridged: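 Rice alpha-glucosidase (4 nM final) with 400 uM 4-methylumbelliferyl-alpha-D-glucopyranoside in citrate buffer pH 5.0, 20 min at room temperature, stopped at pH 10; fluorescence 365/440 nm, compounds 0.7 nM–77 uM, AC50 from Hill fits.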
For the compound `COc1cc(NS(C)(=O)=O)ccc1Nc1c2ccccc2nc2ccccc12`, the “activity change, negative = inhibition” value was 76.3% (inactive).

Take `Oc1cc(O)c2c(c1)O[C@H](c1ccc(O)c(O)c1)[C@H](O)C2`: the “activity change, negative = inhibition” value was -1.63% (inactive).

As for `O=C1CCC(c2ccc(-n3ccnc3)cc2)=NN1`, the “activity change, negative = inhibition” value is -0.218% (inactive).

In the case of `C[C@@H]1C(=O)NC2=Nc3cccc(Cl)c3CN21`, the “activity change, negative = inhibition” value is -1.38% (inactive).

`Oc1ccc(O)cc1`: the “activity change, negative = inhibition” value was -5.59% (inactive).

As to `C[C@]12CC[C@@H]3c4ccc(O)cc4CC[C@H]3[C@@H]1CC[C@@H]2O`, the “activity change, negative = inhibition” value is -1.04% (inactive).

On to `CN1[C@@H]2CC[C@H]1CC(OC(=O)c1c[nH]c3ccccc13)C2` (some centres not stated), for which the “activity change, negative = inhibition” value was -0.677% (inactive).

On to `CN1CCC[C@@H]1c1cccnc1`, for which the “activity change, negative = inhibition” value was -3.34% (inactive).

`COc1cc(-c2ccc(=O)[nH]n2)ccc1OC(F)F`: the “activity change, negative = inhibition” value is -2.09% (inactive).

Take `CCCC1O[C@@H]2C[C@H]3[C@@H]4CCC5=CC(=O)C=C[C@]5(C)[C@H]4[C@@H](O)C[C@]3(C)[C@]2(C(=O)CO)O1` (some centres not stated): the “activity change, negative = inhibition” value was -5.56% (inactive).

System in a further experiment: not listed separately
In words: qHTS Assay for Lipid Storage Modulators (AID 1519; calls by dose curve; as to activity change, negative = inhibition: % is scaled to controls: 0 for no effect and ±100 for the full control effect). Particulars: Drosophila S3 cells, BODIPY lipid droplet/cell ratio, laser cytometry; at 25.7 µM (top of the series); cells loaded with oleic acid. A digest of the protocol: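 Cells seeded at 5,000 per well were treated with compounds over a concentration series and loaded with oleic acid (400 uM, as added). Lipid droplet fluorescence (488 nm excitation, 500-530 nm channel) was read by laser-scanning cytometry and normalized to 20 uM Triacsin C.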
(Quantitative high-throughput screening tests each substance at several concentrations.)
Take `Oc1c(I)cc(Cl)c2cccnc12`: the activity change, negative = inhibition is -3.26% (inactive).

On to `CC(=O)Oc1ccc(C(c2ccc(OC(C)=O)cc2)c2ccccn2)cc1`, for which the activity change, negative = inhibition was -1.79% (inactive).

With `Oc1cc(O)c2c(c1)O[C@H](c1ccc(O)c(O)c1)[C@H](O)C2`, the activity change, negative = inhibition was -1.15% (inactive) and 0.397% (inactive).

Still in this experiment, the particulars now being: Drosophila S3 cells, BODIPY lipid droplet/cell ratio, laser cytometry; at 57.5 µM (top of the series); cells loaded with oleic acid.
Turning to `COc1cc(NS(C)(=O)=O)ccc1Nc1c2ccccc2nc2ccccc12`, the activity change, negative = inhibition is 0.361% (inactive).

As to `Oc1c(I)cc(Cl)c2cccnc12`, the activity change, negative = inhibition was 2.97% (inactive).

With `CN(C)/N=N/c1nc[nH]c1C(N)=O`, the activity change, negative = inhibition was 6.55% (inactive).

Consider `C=CCc1ccc(O)c(OC)c1`, for which the activity change, negative = inhibition is 13.1% (inactive) and 1.99% (inactive).

For `CC/C(=C(/CC)c1ccc(O)cc1)c1ccc(O)cc1`, the activity change, negative = inhibition was 9.04% (inactive).

Consider `C[C@@H]1C(=O)NC2=Nc3cccc(Cl)c3CN21`, for which the activity change, negative = inhibition was 2.07% (inactive).

In the case of `CN=C(NC#N)Nc1ccc(C2=NNC(=O)CC2C)cc1` (configuration not stated), the activity change, negative = inhibition is 2.25% (inactive).

For `COC1=CC(=O)C[C@@H](C)[C@]12Oc1c(Cl)c(OC)cc(OC)c1C2=O`, the activity change, negative = inhibition was 14.1% (inactive).

Staying with this experiment, now noted: Drosophila S3 cells, BODIPY lipid droplet/cell ratio, laser cytometry; measured here: cell count channel max response; cells loaded with oleic acid.
`COc1cc(NS(C)(=O)=O)ccc1Nc1c2ccccc2nc2ccccc12`: the max response was -18.5%.

With `Oc1c(I)cc(Cl)c2cccnc12`, the max response is -21.6% and -13.1%.

Consider `CC(=O)Oc1ccc(C(c2ccc(OC(C)=O)cc2)c2ccccn2)cc1`, for which the max response was -13.8%.

Consider `Oc1cc(O)c2c(c1)O[C@H](c1ccc(O)c(O)c1)[C@H](O)C2`, for which the max response was -2.18% and -16.1%.

For the compound `CN(C)/N=N/c1nc[nH]c1C(N)=O`, the max response was determined as 10%.

As to `C=CCc1ccc(O)c(OC)c1`, the max response was 19.8% and 9.66%.

For the compound `CC/C(=C(/CC)c1ccc(O)cc1)c1ccc(O)cc1`, the max response turned out to be 9.58%.

`C[C@@H]1C(=O)NC2=Nc3cccc(Cl)c3CN21`: the max response was -20.8%.

Consider `CN=C(NC#N)Nc1ccc(C2=NNC(=O)CC2C)cc1` (configuration not stated), for which the max response was 14.7%.

As for `COC1=CC(=O)C[C@@H](C)[C@]12Oc1c(Cl)c(OC)cc(OC)c1C2=O`, the max response stood at 4.54%.

The same experiment, now with this note: Drosophila S3 cells, BODIPY lipid droplet/cell ratio, laser cytometry; measured here: lipid channel max response; cells loaded with oleic acid.
For the compound `COc1cc(NS(C)(=O)=O)ccc1Nc1c2ccccc2nc2ccccc12`, the max response was -18.7%.

In the case of `Oc1c(I)cc(Cl)c2cccnc12`, the max response was -24.9% and -6.72%.

For the compound `CC(=O)Oc1ccc(C(c2ccc(OC(C)=O)cc2)c2ccccn2)cc1`, the max response was -14.3%.

With `Oc1cc(O)c2c(c1)O[C@H](c1ccc(O)c(O)c1)[C@H](O)C2`, the max response was -4.1% and -15.5%.

With `CN(C)/N=N/c1nc[nH]c1C(N)=O`, the max response stood at 19.3%.

Turning to `C=CCc1ccc(O)c(OC)c1`, the max response was 40.9% and 11.8%.

Take `CC/C(=C(/CC)c1ccc(O)cc1)c1ccc(O)cc1`: the max response was 18.5%.

For `C[C@@H]1C(=O)NC2=Nc3cccc(Cl)c3CN21`, the max response is -17.8%.

As to `CN=C(NC#N)Nc1ccc(C2=NNC(=O)CC2C)cc1` (configuration not stated), the max response was 17.1%.

`COC1=CC(=O)C[C@@H](C)[C@]12Oc1c(Cl)c(OC)cc(OC)c1C2=O`: the max response was 22.2%.

The next experiment deals with DNA repair nuclease/redox regulator APEX1 (Homo sapiens) (UniProt P27695). In words: qHTS Validation Assay for Inhibitors of the Human Apurinic/apyrimidinic Endonuclease 1 (APE1) (AID 1705;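 also: TAMRA fluorescence gain over two minutes as APE1 cuts a quenched THF abasic duplex; % is scaled to controls: 0 for no effect and ±100 for the full control effect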). Particulars: purified APE1 endonuclease activity, fluorescence, titration; series mostly up to 57.1 µM; activity change, negative = inhibition: at the top concentration. A digest of the protocol:
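qHTS, 1536-well. APE1 + cpd 15 min RT → 50 nM TAMRA/BHQ-2 THF-abasic dsDNA substrate → kinetic fluorescence, 3 reads/60 s; delta(read3−read1) = reaction progress. No-enzyme buffer = negative control.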
With `N[C@H](CO)C(=O)O`, the “activity change, negative = inhibition” value is -2.22% (inactive).

In the case of `O=C1CCC(c2ccc(-n3ccnc3)cc2)=NN1`, the “activity change, negative = inhibition” value was -0.747% (inactive).

With `C[C@@H]1C(=O)NC2=Nc3cccc(Cl)c3CN21`, the “activity change, negative = inhibition” value is -5.98% (inactive).

In the case of `Oc1ccc(O)cc1`, the “activity change, negative = inhibition” value was -3.54% (inactive).

`C[C@]12CC[C@@H]3c4ccc(O)cc4CC[C@H]3[C@@H]1CC[C@@H]2O`: the “activity change, negative = inhibition” value is -6.47% (inactive).

For the compound `CNCCC(Oc1ccccc1C)c1ccccc1` (configuration not stated), the “activity change, negative = inhibition” value is -2.26% (inactive).

For the compound `CN=C(NC#N)Nc1ccc(C2=NNC(=O)CC2C)cc1` (configuration not stated), the “activity change, negative = inhibition” value was 4.88% (inactive).

`COc1cc(-c2ccc(=O)[nH]n2)ccc1OC(F)F`: the “activity change, negative = inhibition” value was -1.08% (inactive).

A further experiment has as its target Endonuclease 4 (Escherichia coli (strain K12)) (UniProt P0A6C1). In words: Counterscreen for APE1 Inhibitors: qHTS Validation Assay for Inhibitors of Endonuclease IV (AID 1708). Also: % is scaled to controls: 0 for no effect and ±100 for the full control effect. Particulars: E. coli endonuclease IV, DNA cleavage fluorescence; series mostly up to 57.1 µM; activity change, negative = inhibition: at the top concentration. A digest of the protocol: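 Concentration-response counterscreen run identically to the APE1 assay: 15 min room-temperature preincubation of 2 nM enzyme with compound, reaction started with 50 nM quenched abasic DNA, progress taken from kinetic fluorescence.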
A general note: The purpose of a counterscreen is to sort out artefacts and off-target activity.
Regarding `N[C@H](CO)C(=O)O`, the “activity change, negative = inhibition” value is -9.72% (inactive).

In the case of `O=C1CCC(c2ccc(-n3ccnc3)cc2)=NN1`, the “activity change, negative = inhibition” value was 19.8% (inactive).

In the case of `C[C@@H]1C(=O)NC2=Nc3cccc(Cl)c3CN21`, the “activity change, negative = inhibition” value was -10.3% (inactive).

`C[C@]12CC[C@@H]3c4ccc(O)cc4CC[C@H]3[C@@H]1CC[C@@H]2O`: the “activity change, negative = inhibition” value was -10.3% (inactive).

With `CNCCC(Oc1ccccc1C)c1ccccc1` (configuration not stated), the “activity change, negative = inhibition” value is -6.18% (inactive).

Regarding `CN=C(NC#N)Nc1ccc(C2=NNC(=O)CC2C)cc1` (configuration not stated), the “activity change, negative = inhibition” value is -10.4% (inactive).

For the compound `COc1cc(-c2ccc(=O)[nH]n2)ccc1OC(F)F`, the “activity change, negative = inhibition” value was 0.0803% (inactive).
